This is a sample that favours compounds with a hit; in the whole collection about 1.7% have one here.
Caspase-1 inhib: caspase-1 (human) inhibition, allosteric or competitive; P29466; Caspase-1 enzyme, Ac-WEHD-AFC fluorogenic rate; Potency, µM (highest dose often 57.5 µM), inactives show top-dose activity change, negative = inhibition, most hits filed as inhibitors; 0.03% of 75,000 active; AID 900;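 also: plate controls were vehicle for no effect and no substrate for full effect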
ALOX15B inhib: blocks human 15-lipoxygenase 2 activity | O15296 | purified 15hLO-2, xylenol orange hydroperoxide absorbance | Potency, µM (series often up to 57.1 µM), for the others: at the top dose activity change, negative = inhibition, actives largely listed as inhibitors | 0.56% of 110,000 active | AID 881; also: % is scaled to controls: 0 for no effect and ±100 for the full control effect; nearly all actives have a fitted effect of over 60% in size
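Enzyme 50 nM, AA 45 uM, 25 mM Hepes pH 7.5 + 0.01% Triton X-100; cpd preinc 15 min RT, rxn 90 min RT; stop/detect with 200 uM XO + 300 uM Fe(II) in 50 mM H2SO4, 30 min; A573/A405.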
15-hLO inh: 15-hLO (ALOX15) enzyme inhibition | AID 887 | purified 15hLO-1, xylenol orange hydroperoxide absorbance | P16050 | 1.4% of 74,000 active | Potency, µM (highest dose often 57.1 µM), for inactives: at the highest dose activity change, negative = inhibition, most hits filed as inhibitors; also: % is scaled to controls: 0 for no effect and ±100 for the full control effect; nearly all actives have a fitted effect of over 55% in size
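40 nM 15hLO-1 + cpd, 15 min RT; start w/ 50 uM AA (final), 6 min RT; stop/detect w/ 200 uM XO + 300 uM Fe(II) in 50 mM H2SO4, 30 min; A573/A405. Buffer 25 mM Hepes pH 7.5, 0.01% Triton X-100. No-enzyme wells as negative control.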
ERK AVP block: inhibitors of vasopressin-stimulated ERK signaling pathway; 0.99% of 72,000 active; HEK293-V1b, vasopressin-stimulated pERK AlphaScreen; Potency, µM (titrated, usually from 57.5 µM), for the others: at the top dose activity, negative = inhibition, actives largely listed as inhibitors; also: % is scaled to controls: 0 for no effect and ±100 for the full control effect; nearly all actives have a fitted effect of over 55% in size
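Phosphorylated ERK1/2 detected via AlphaScreen bead proximity in lysates of V1b-expressing HEK293 cells given 25 nM vasopressin for 5 min after 30 min compound exposure (37 °C). AC50 from Hill equation; basal DMSO 0%, vasopressin 100%.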
Casp7 inh: blocks human caspase-7 allosterically or competitively; P55210; recombinant caspase-7, Ac-DEVD-AFC fluorescence rate; Potency, µM (series often up to 57.5 µM), inactives show at the highest dose activity change, negative = inhibition, usual class: inhibitors; 0.02% of 75,000 active; AID 889; active = well fitted inhibition curve with a large enough effect in the main read-out, with a control signal flat, not every such curve was filed as active; inconclusive = small, poorly fitted or top-dose-only effect, or a change in a side signal; also: % of control where 0% means no effect
Target sequence (P55210 24-198 limits assumed): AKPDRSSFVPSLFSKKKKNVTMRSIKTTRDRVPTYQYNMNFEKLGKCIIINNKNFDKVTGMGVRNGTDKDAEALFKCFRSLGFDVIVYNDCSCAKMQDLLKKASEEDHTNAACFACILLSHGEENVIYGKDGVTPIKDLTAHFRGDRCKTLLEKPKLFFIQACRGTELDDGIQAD
Target sequence (P55210 207-303 limits assumed): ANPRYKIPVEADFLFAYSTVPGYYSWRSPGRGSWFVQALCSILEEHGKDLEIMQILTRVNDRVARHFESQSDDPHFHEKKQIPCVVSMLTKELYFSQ
An asterisk follows results filed as active; ? = inconclusive; . = no result shown; [ ] = another dose, or the depositor's remark. Unless noted, calls follow the shape of the dose curve; as a rule, active = well fitted curve in the direction sought with a large enough effect; inconclusive = small, poorly fitted or top-dose-only effect, or another doubt; inactive = no such curve, though single readings can be large; an effect the other way counts as inactive or inconclusive. Potency is read from the fitted curve at half-maximal effect.

SMILES | Caspase-1 inhib | ALOX15B inhib | 15-hLO inh | ERK AVP block | Casp7 inh
Cc1cc(C)n2nc3ccccc3c2n1 | -13% | -7% | -6% | -9% | -11%
O=C(NCCN1CCOCC1)NC1(C(F)(F)F)Oc2ccc(Cl)cc2O1 (stereo unspecified) | 1% | . | 3.2µM* | 22% | 0%
Clc1ccc(Cl)c(-c2nn3c(COc4ccccc4)nnc3s2)c1 | 0% | -9% | 10µM* | -2% | -1%
CC(C)n1nnc2cc(C(=O)O)ccc21 | . | -2%[0.0915 µM] | . | . | .
COc1cc2c(cc1O)C(Cc1ccc(O)cc1)[N+](C)(C)CC2 (stereo unspecified) | 2% | 3% | -6% | -9% | -2%
COc1cccc(-c2cc(=O)c3cc(NC(=O)c4cccnc4)ccc3[nH]2)c1 | . | 4%[0.0915 µM] | . | . | .
CCOc1cc(/C=C2\SC(=S)N(Nc3ccccc3)C2=O)ccc1O | . | 13µM* | . | . | .
CN1CCc2c(cc(O)c(O)c2Cl)[C@H](c2cccc(Cl)c2)C1 | -1% | ? | 16µM* | 7% | -1%
CCc1cc(C(=O)Cc2ccc(F)cc2)c(O)cc1O | -3% | . | ? | -25% | -2%
Cc1cc(C)n2nc3nc(N4CCCCC4)nc(-c4ccco4)c3c2n1 | -8% | ? | 16µM* | 33% | -24%
CCCCn1c(SCc2ccc(C(=O)OC)o2)nc2cc(S(N)(=O)=O)ccc21 | -1% | 15% | 3% | -29% | -1%
NC(=O)c1ccccc1-c1nc(-n2ccnc2)c2ccccc2n1 | 0% | -2% | 17% | ? | -3%
Cc1[nH]n(-c2ccccc2)c(=O)c1-c1ccccc1 | -2% | -12% | 4µM* | -27% | -2%
CC(C)CN1CC[C@@]2(CCCN(S(=O)(=O)c3ccccc3)C2)C1 | 0% | 1% | -10% | 0% | -2%
COc1ccc2c(c1OC)C(Cc1ccccc1)N1CCc3cc4c(cc3C1=C2)OCO4 (stereo unspecified) | . | -4% | ? | 6.3µM* | ?
CO[C@@H]1COC(=O)C/C=C\[C@@H](C)[C@H](OC)COC(=O)[C@@H](C)COC(=O)C/C=C\[C@H]1C | 0%[11.5 µM] | . | 5%[11.4 µM] | 8%[11.5 µM] | 0%[11.5 µM]
O=C(Nc1cccs1)NC1CCCC1 | -8% | ? | 13µM* | -3% | -11%
Cc1ccc(-c2cc(-c3ccc4c(c3)OCO4)c(C#N)c(N)n2)o1 | ? | ? | 10µM* | 4% | -28%
COc1ccccc1-c1nc(N(C)Cc2ccco2)c2ccccc2n1 | -2% | -7% | -22% | -29% | -4%
Cc1nc2c(c(=O)n1Cc1ccccc1Cl)c1nc3ccccc3nc1n2Cc1ccco1 | . | ? | ? | 25µM* | ?
CC1CCCO1 (stereo unspecified) | 2% | -11% | -5% | -15% | 0%
C=C(C)OC(C)=O | -2% | -8% | -4% | -1% | 0%
CSc1snc(SCC(N)=O)c1C#N | -2% | -8% | -4% | ? | 0%
Cc1cnc(CNc2cc(-c3ccccc3Cl)ncn2)cn1 | 1% | 0% | 0% | -21% | -4%
C=CCn1c(=O)/c(=C/c2ccc(C)o2)s/c1=C(/C#N)C(=O)c1ccccc1 | -14% | -18% | 16µM* | 2% | -17%
SMILES | Caspase-1 inhib | ALOX15B inhib | 15-hLO inh | ERK AVP block | Casp7 inh
CC#CCOC(=O)C1=CCCN(C)C1 | -1% | 12% | -10%[25.6 µM] | -3% | 0%
CN(Cc1ccccc1)c1nc2c(c(=O)[nH]c(=O)n2C)n1Cc1ccccc1Cl | -4% | 4%[2.29 µM] | -17% | 16µM* | -1%
COc1ccccc1N1CCN(C(=O)CCc2ccc(S(=O)(=O)NCC(C)C)cc2)CC1 | 0% | -2% | -13% | 25µM* | -1%
CN(C)c1ncnc2ccc(-c3cccc(C#N)c3)cc12 | -2% | 10% | 7% | -18% | -3%
O=S(=O)(c1ccccc1)N1CCC2(CC1)CN(C(c1ccccc1)c1ccccc1)C2 | -3% | 11% | -7% | 4% | -3%
CCCCn1c(NCc2ccccc2O)nc2ccccc21 | -1% | 10% | -13% | 25µM* | -2%
COc1cccc(Cn2c(=O)c(-c3ccc(Cl)cc3)nc3cnc(N4CCNCC4)nc32)c1 | . | 43% | 4% | -9% | ?

High-throughput results from PubChem BioAssay.
